Source: PubChem (National Center for Advancing Translational Sciences (NCATS))
FEN1 inhibitor: inhibitors of human flap endonuclease 1 | P39748 | Recombinant FEN1 flap cleavage, fluorescence, 15 min | Potency, µM (series often up to 114 µM), for the others: top-dose activity change, negative = inhibition, hits mostly inhibitors | actives 0.35% (n = 390,000) | AID 588795; note: nearly all actives have a fitted effect of over 65% in size
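FEN1 at 10 nM, compound pretreatment for 15 min (room temperature), 50 nM final substrate to initiate; endpoint reads at 0 and 15 min; DMSO-only plates used as vehicle background.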
WRN inhibitor: WRN helicase (human) inhibition; actives 0.46% (n = 360,000); Q14191; WRN helicase unwinding, fluorescent forked duplex, kinetic; Potency, µM (highest dose often 114 µM), without a hit: at the highest dose activity change, negative = inhibition, hits mostly inhibitors; note: nearly all actives have a fitted effect of over 55% in size
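Fluorescence dequenching readout, ex 525 nm/em 598 nm, kinetic mode: forked duplex DNA (100 nM final) with adjacent fluorophore and quencher unwound by WRN (20 nM final) with 2 mM ATP. Compound preincubation 15 min, room temperature.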
BLM helicase inh: Bloom syndrome helicase (human) inhibition; P54132; recombinant BLM DNA unwinding, fluorescence dequenching; Potency, µM (titrated, usually from 56.1 µM), for inactives: top-dose activity change, negative = inhibition, actives largely listed as inhibitors; actives 0.2% (n = 350,000);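 note: plate controls were vehicle for no effect and no enzyme for full effect; nearly all actives have a fitted effect of over 35% in size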
RECQ1 helicase: blocks DNA unwinding by human RECQ1. AID 2549. P46063. actives 0.54% (n = 240,000). RECQ1 DNA unwinding, red fluorescence kinetic read. Potency, µM (doses to about 57.3 µM), for inactives: at the highest dose activity, negative = inhibition, hits mostly inhibitors;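 note: plate controls were vehicle for no effect and no enzyme for full effect; nearly all actives have a fitted effect of over 30% in size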
Target sequence (P46063 whole entry, looked up): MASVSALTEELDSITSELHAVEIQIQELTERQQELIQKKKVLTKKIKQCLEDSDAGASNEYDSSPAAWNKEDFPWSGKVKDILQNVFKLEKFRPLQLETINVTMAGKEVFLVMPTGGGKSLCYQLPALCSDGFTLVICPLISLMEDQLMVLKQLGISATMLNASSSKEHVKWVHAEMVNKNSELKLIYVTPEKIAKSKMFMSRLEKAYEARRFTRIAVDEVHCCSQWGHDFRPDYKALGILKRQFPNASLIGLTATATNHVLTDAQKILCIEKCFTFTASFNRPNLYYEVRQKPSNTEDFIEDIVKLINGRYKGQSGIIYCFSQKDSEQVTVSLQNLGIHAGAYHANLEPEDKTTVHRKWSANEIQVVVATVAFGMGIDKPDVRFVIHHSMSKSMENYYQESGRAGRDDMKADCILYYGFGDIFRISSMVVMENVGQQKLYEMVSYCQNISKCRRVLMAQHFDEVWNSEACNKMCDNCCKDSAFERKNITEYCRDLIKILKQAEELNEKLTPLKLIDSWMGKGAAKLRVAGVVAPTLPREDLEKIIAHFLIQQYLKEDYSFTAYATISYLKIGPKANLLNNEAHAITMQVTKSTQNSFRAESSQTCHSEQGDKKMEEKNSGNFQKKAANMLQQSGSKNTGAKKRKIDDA
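50 nM RECQ1T1 preincubated 15 min with compound in Tris pH 8.0 buffer with MgCl2, DTT, Tween-20 and 2.5 ug/ml poly(dI-dC); started with 200 nM TAMRA/BHQ-2 forked duplex and 2 mM ATP. Unwinding read as fluorescence (525/598 nm), two reads 2 h apart.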
APE1 inh: APE1 (human) endonuclease inhibition | actives 0.35% (n = 350,000) | recombinant APE1, TAMRA/BHQ-2 abasic DNA cleavage fluorescence | Potency, µM (series often up to 65.8 µM), without a hit: at the highest dose activity change, negative = inhibition, hits mostly inhibitors;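 note: plate controls were vehicle for no effect and reference inhibitor for full effect; nearly all actives have a fitted effect of over 55% in size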
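Substrate: short duplex with […] THF abasic site, 5'-TAMRA and 3'-BHQ-2, 50 nM final. APE1 at 0.75 nM, preincubated 15 min RT with compound. Fluorescence increase from first to third read measured activity.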
An asterisk follows results filed as active; ! = not confirmed by another sample; [ ] = another dose, or the depositor's remark. Only some compounds are listed: those with a hit (about 0.87% of all), similar ones and a draw of the others. Calls come from the whole dose curve; as a rule, active = well fitted curve in the direction sought with a large enough effect; inconclusive = small, poorly fitted or top-dose-only effect, or another doubt; inactive = no such curve, though single readings can be large; an effect the other way counts as inactive or inconclusive. Unless noted, % is set by controls: 0 for no effect and ±100 for the full control effect; potency is the fitted concentration of half-maximal effect.

`Cc1ccc(C2CC(=O)N(Cc3ccc(F)cc3)c3c2c(C)nn3-c2nc(C)cc(C)n2)cc1` (centres undefined) gave FEN1 inhibitor 0% and BLM helicase inh -2%.
For COc1ccc(Cl)cc1NC(=O)CSc1sc2c(O)cc(=O)[nH]c2c1C#N the results were FEN1 inhibitor -36%, WRN inhibitor inconclusive, BLM helicase inh -10% and APE1 inh 24%.
For COc1cccc(C(=O)N(Cc2ccco2)c2ccccn2)c1 the results were FEN1 inhibitor 20% and BLM helicase inh -2%.
`OCC1OC(Oc2cccc3ccccc23)C(O)C(O)C1O` (centres undefined) gave FEN1 inhibitor 1%, WRN inhibitor -1%[57.1 µM], BLM helicase inh -1% and APE1 inh -1%.
Screening O=[N+]([O-])c1cc2c(cc1/C=N/NS(=O)(=O)c1ccc(Br)cc1)OCO2 returned FEN1 inhibitor 50µM*, WRN inhibitor -15%[57.1 µM], BLM helicase inh -1%, RECQ1 helicase inactive and APE1 inh -1%.
For COc1ccc(-n2c(=O)c3c4c(sc3n(Cc3cc(=O)n5c(C)cccc5n3)c2=O)CCC4)c(OC)c1 the results were FEN1 inhibitor -7% and BLM helicase inh -10%.
For CC1CCN(C(=O)Nc2ccc3nc(-c4ccco4)c(-c4ccco4)nc3c2)CC1 the results were FEN1 inhibitor 16µM*.
`CCOc1ccccc1Nc1nc(-c2cccc(Cl)c2)c2c(n1)-c1ccccc1OC2` gave FEN1 inhibitor 50µM* and BLM helicase inh -5%.
`CCOC(=O)c1cc(-c2ccc(OC)cc2)n(CCC(=O)NCc2ccccc2OC)c1C` gave FEN1 inhibitor -19% and BLM helicase inh -9%.
`COc1ccccc1NS(=O)(=O)c1cccc(-n2c(O)c(C=Nc3ccccc3C(=O)O)c3ccccc3c2=O)c1` gave FEN1 inhibitor 79µM*, WRN inhibitor 50µM*, BLM helicase inh -25%, RECQ1 helicase -8% and APE1 inh -5%.
`O=C(c1ccc(F)cc1)c1cn(Cc2ccccc2)c2cc3c(cc2c1=O)OCO3` gave FEN1 inhibitor -1% and BLM helicase inh -2%.
For C#CCOCCOCCOCCNc1nc(N2CCN(C(=O)CCCCCCCCCCNC(=O)[C@@H](CCSC)n3cc(CCO)nn3)CC2)nc(N2CCN(C(=O)CCCCCCCCCCNC(=O)[C@H]([C@@H](C)CC)n3cc(CCCCN=C(N)N)nn3)CC2)n1 the results were FEN1 inhibitor 22µM*, WRN inhibitor inconclusive and APE1 inh inconclusive.
Screening N#Cc1c(-c2ccccc2)nc(SCC(=O)N2c3ccccc3Sc3ccccc32)[nH]c1=O returned FEN1 inhibitor 89µM*, WRN inhibitor inconclusive, BLM helicase inh -18%, RECQ1 helicase -8% and APE1 inh -9%.
O=C(NCc1ccco1)c1cc2c(s1)CSC2 was read as FEN1 inhibitor 50µM*, WRN inhibitor 18µM*, BLM helicase inh -16%, RECQ1 helicase -27% and APE1 inh inconclusive.
Screening Cc1nc(N=Nc2cc([N+](=O)[O-])ccc2Cl)c(COP(=O)(O)O)c(C=O)c1O returned BLM helicase inh 0%, RECQ1 helicase 28µM* and APE1 inh 35µM*.
Screening Cc1ccc(C2CC(=O)Oc3cc4c(cc32)OCO4)cc1 (centres undefined) returned BLM helicase inh -18%[75.6 µM], RECQ1 helicase 32µM* and APE1 inh inconclusive.
For COc1ccc2nc(N/C(N)=N/C(=S)Nc3c(C)cccc3C)nc(C)c2c1 the results were FEN1 inhibitor 32µM*, WRN inhibitor 27%, BLM helicase inh 2%, RECQ1 helicase 43% and APE1 inh -5%.
Screening COP(=O)(OC)c1ccc(NCc2cc(O)ccc2O)cc1 returned FEN1 inhibitor 79µM* and WRN inhibitor 56µM*.
`O=C(Nc1ccc(Br)cc1)C1CCCN1S(=O)(=O)c1ccc(F)cc1` (centres undefined) gave FEN1 inhibitor 6% and BLM helicase inh -1%.
`CCOc1ccc2nc3cc(N=Nc4ccc(N)nc4N)ccc3c(N)c2c1` gave FEN1 inhibitor 7.1µM* and WRN inhibitor inconclusive.
Screening Cc1ccc(S(=O)(=O)N2CCCCC2)cc1NC(=O)Cc1cccs1 returned FEN1 inhibitor -8%, WRN inhibitor -1% and APE1 inh 18%.
Screening Cc1ccc(O)c(-c2n[nH]c3c2C(c2ccc(F)cc2)N(Cc2ccco2)C3=O)c1 (centres undefined) returned FEN1 inhibitor -21% and BLM helicase inh -9%.
For Cc1ccc(NC(=O)C2CCCN(S(=O)(=O)c3cccs3)C2)c(C)c1 (centres undefined) the results were FEN1 inhibitor -1% and BLM helicase inh 3%.
Screening Cc1ccc(C(=O)N/N=C/c2ccc3c(c2)OCO3)o1 returned FEN1 inhibitor 4%, WRN inhibitor 3%, BLM helicase inh -2%, RECQ1 helicase 2% and APE1 inh 1%.
`Cc1nc(Nc2cnc(/C=C/c3cc(C(=O)Nc4cccc(C(F)(F)F)c4)ccc3C)cn2)cc(N2CCNCC2)n1` gave FEN1 inhibitor 79µM*, WRN inhibitor inconclusive, BLM helicase inh -21% and APE1 inh inconclusive.
`O=C1CC(c2nc3ccccc3n2CCCCOc2ccccc2)CN1c1ccccc1Cl` (centres undefined) gave FEN1 inhibitor -1% and BLM helicase inh -12%.
For CCOc1[nH]c(/N=C/c2ccco2)c(C#N)c1C#N the results were FEN1 inhibitor -10%, WRN inhibitor -20%[57.1 µM], BLM helicase inh -4%, RECQ1 helicase inactive and APE1 inh inconclusive.
For CCc1c(O)nc(SCC(=O)NCc2ccco2)[nH]c1=O the results were FEN1 inhibitor -4%, WRN inhibitor -15%, BLM helicase inh 0%, RECQ1 helicase -6% and APE1 inh -5%.
For c1ccc2c(N3CCOCC3)c3c(nc2c1)CCC3 the results were FEN1 inhibitor 17%, WRN inhibitor -4%, BLM helicase inh -4% and APE1 inh 7%.
Screening COC1=CC(=O)C(C2CC(=O)c3c(O)cc(O)cc3O2)=CC1=O (centres undefined) returned FEN1 inhibitor 50µM* and WRN inhibitor 28µM*.
O=C(Nc1cccc(Cl)c1)c1cc(N=Nc2ccc([N+](=O)[O-])cc2Cl)ccc1O was read as FEN1 inhibitor -21%, WRN inhibitor -35%, BLM helicase inh 18µM*, RECQ1 helicase -5% and APE1 inh -3%.
`CCCCCCC(=O)N(O)C1CC(=O)N(c2ccc(C)cc2)C1=O` (centres undefined) gave FEN1 inhibitor 2%, WRN inhibitor -4%, BLM helicase inh -2%, RECQ1 helicase inactive and APE1 inh 4%.
Screening N[C@@H](Cc1cc(I)c(Oc2ccc(O)c(I)c2)c(I)c1)C(=O)O returned FEN1 inhibitor inconclusive, WRN inhibitor inconclusive, BLM helicase inh 25µM*!, RECQ1 helicase -3% and APE1 inh -4%.
For CCOc1cccc2sc(N(Cc3cccnc3)C(=O)C3CCCCC3)nc12 the results were FEN1 inhibitor -22% and BLM helicase inh -4%.
For Cc1ccc(OCCn2cc(/C=N/NC(=O)c3ccncc3)c3ccccc32)cc1 the results were FEN1 inhibitor -10%, WRN inhibitor -27%, BLM helicase inh -2%, RECQ1 helicase 25µM* and APE1 inh -7%.
For Cc1ccc(NS(=O)(=O)c2ccc3c(c2)[C@H]2C=CC[C@H]2[C@@H](c2ccc(F)cc2)N3)cc1C the results were FEN1 inhibitor -4% and BLM helicase inh -16%.
